Reference: PubChem BioAssay (NCI)
About 83,000 compounds went through this panel and 20% of them were active in at least one assay; those are over-represented in the sample as a whole.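 Each cell line was grown in a 96-well plate and treated with one concentration of compound for 48 hours. Values below 10 were considered active.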 A number with no mark means an inactive call. Activity calls are given as the source filed them.

The molecules below were run on NCI-H522 lung (assay: NCI-60 one-dose screen, 48 h (100 = growth as untreated, 0 = no growth, -100 = all killed)). Conditions: 10 µM.

Q: With CC(=O)OCC1CCCO1 (centres undefined) as the molecule, how does the growth read?
A: 91%

Q: Which growth does the source give for Cc1cc(C(O)(c2ccc(Nc3ccccc3)cc2)c2ccc(Nc3ccc(S(=O)(=O)O)cc3)cc2)ccc1N (centres undefined) here?
A: -45.8% (active)

Q: CN(C)Cc1cc(C(C)(C)CC(C)(C)C)ccc1O was tested. Which growth did it give?
A: 68.4%

Q: Which growth does the source give for COc1ccccc1C1OC2=Nc3cc(C)c(C)cc3NC2C1=O (centres undefined) here?
A: 91%

Q: How did the growth turn out when O=C1C[C@H](c2ccccc2)[C@H](c2ccccc2)C1 was run?
A: 79%

Q: How did the growth turn out when CN1C(=O)CN2CCc3ccccc3C2c2cc(Cl)ccc21 (centres undefined) was run?
A: 75.7%

Q: How did the growth turn out when C1CNC(C2=NCCN2)=N1 was run?
A: 101%

Q: How did the growth turn out when COc1cccc(Sc2ccc([N+](=O)[O-])c3no[n+]([O-])c23)c1 was run?
A: -19.9% (active)

Q: For NC(=O)c1ccc(N=C(N)N=C(N)N)cc1, which growth is on record?
A: 103%

These molecules were tested on A549/ATCC NSCLC in the same assay as above. Conditions: 10 µM.

Q: Which growth does the source give for Cc1ccc(N)cc1[N+](=O)[O-] here?
A: 100%

Q: With CC(C)COC(=O)COC(=O)OCCOCCOC(=O)OCC(=O)OCC(C)C as the molecule, how does the growth read?
A: 109%

Q: Which growth does the source give for CC1(c2ccccc2)NC(=O)NC1=O (centres undefined) here?
A: 96.5%

Q: With O=c1cc(-c2ccccc2)[nH]c2c1CCCC2 as the molecule, how does the growth read?
A: 36.6%

Q: Which growth does the source give for C=C1CC/C=C(\C)C(=O)C[C@@H]2[C@@H]1CC2(C)C here?
A: 109%

Q: Brc1cnc2ccccc2c1 was tested. Which growth did it give?
A: 104%

Q: How did the growth turn out when C=CCNc1nnc(C)s1 was run?
A: 116%

Q: COc1ccc(/C(C#N)=C2C=C/C(=N/O)c3ccccc3\2)cc1 was tested. Which growth did it give?
A: 11.8%

Q: Which growth does the source give for Cc1cc(C)c(CC(=O)O)c(C)c1 here?
A: 104%

Q: Which growth does the source give for Cc1ccc(O)c(C(=O)c2ccccc2)c1 here?
A: 95.9%

Q: CCOC(=O)c1cc(/C=C/c2ccc(Cl)cc2Cl)on1 was tested. Which growth did it give?
A: 91.6%

Q: For CC(=O)c1ccc(C)c(N)c1, which growth is on record?
A: 92.8%

Q: NC(=S)CN1CCOCC1 was tested. Which growth did it give?
A: 110%

Q: Which growth does the source give for CNC(=S)NC(C)(C)C here?
A: 98.3%

Q: How did the growth turn out when CC(=O)Nc1c(C)cc(C)cc1C was run?
A: 102%

Q: For O=C(Nc1cc(-c2ccccc2)[nH]n1)c1ccc(Cl)cc1, which growth is on record?
A: 70.3%

Q: For O=C(OCC(O)C1OC(c2ccccc2)OC(COC(=O)c2ccccc2)C1O)c1ccccc1 (centres undefined), which growth is on record?
A: 94.8%

Q: For CC(C)=C(NC(=O)c1ccccc1)C(=O)O, which growth is on record?
A: 105%

Q: For CCCCOC(OCCCC)c1ccccc1, which growth is on record?
A: 91.4%

Q: How did the growth turn out when CN(C)Cc1cc(C(C)(C)CC(C)(C)C)ccc1O was run?
A: 111%

Q: Which growth does the source give for Oc1ccc(Cc2ccccc2)c2cccnc12 here?
A: 16.2%

Q: C=CC[N+](C)(C)C was tested. Which growth did it give?
A: 100%

Q: With COc1ccccc1C1OC2=Nc3cc(C)c(C)cc3NC2C1=O (centres undefined) as the molecule, how does the growth read?
A: 67.6%

Q: For CC(C(=O)O)(C1CCCCC1)C1(O)CCCCC1 (centres undefined), which growth is on record?
A: 106%

Q: For O=c1[nH]c(O)c(/C=C2/C=Nc3ccccc32)[nH]1, which growth is on record?
A: 91.3%

Q: Which growth does the source give for COc1cccc(Sc2ccc([N+](=O)[O-])c3no[n+]([O-])c23)c1 here?
A: 84%

Each molecule was assayed on 786-0 renal in the same assay as above. Conditions: 10 µM.

Q: How did the growth turn out when Cc1ccc(N)cc1[N+](=O)[O-] was run?
A: 108%

Q: CC(C)COC(=O)COC(=O)OCCOCCOC(=O)OCC(=O)OCC(C)C was tested. Which growth did it give?
A: 103%

Q: Which growth does the source give for Nc1ccc(N)c([N+](=O)[O-])c1 here?
A: 118%

Q: With O=[N+]([O-])c1ccc(CO)cc1 as the molecule, how does the growth read?
A: 94.4%

Q: Which growth does the source give for O=c1cc(-c2ccccc2)[nH]c2c1CCCC2 here?
A: 36.4%

Q: How did the growth turn out when C=C1CC/C=C(\C)C(=O)C[C@@H]2[C@@H]1CC2(C)C was run?
A: 104%

Q: For Brc1cnc2ccccc2c1, which growth is on record?
A: 109%

Q: C=CCNc1nnc(C)s1 was tested. Which growth did it give?
A: 94.9%

Q: COc1ccc(/C(C#N)=C2C=C/C(=N/O)c3ccccc3\2)cc1 was tested. Which growth did it give?
A: 16.8%

Q: For Cc1ccc(O)c(C(=O)c2ccccc2)c1, which growth is on record?
A: 111%

Q: Which growth does the source give for COc1ccc(C(O)c2ccccc2)cc1 (centres undefined) here?
A: 100%

Q: With CCOC(=O)c1cc(/C=C/c2ccc(Cl)cc2Cl)on1 as the molecule, how does the growth read?
A: -68.6% (active)

Q: CC(=O)c1ccc(C)c(N)c1 was tested. Which growth did it give?
A: 103%

Q: How did the growth turn out when CNC(=S)NC(C)(C)C was run?
A: 101%

Q: For O=C(Nc1cc(-c2ccccc2)[nH]n1)c1ccc(Cl)cc1, which growth is on record?
A: 79.5%

Q: Which growth does the source give for O=C(OCC(O)C1OC(c2ccccc2)OC(COC(=O)c2ccccc2)C1O)c1ccccc1 (centres undefined) here?
A: 111%

Q: O=C(NC1CCCCC1)OCc1c(COC(=O)NC2CCCCC2)c(-c2ccc(Cl)c(Cl)c2)n2c1CCC2 was tested. Which growth did it give?
A: 8.95% (active)

Q: Which growth does the source give for CC(C)=C(NC(=O)c1ccccc1)C(=O)O here?
A: 112%

Q: For Nc1ccc(N=Nc2ccc(S(=O)(=O)O)cc2)c2ccccc12, which growth is on record?
A: 106%

Q: Which growth does the source give for CCCCOC(OCCCC)c1ccccc1 here?
A: 105%

Q: How did the growth turn out when CN(C)c1ccc(C(c2ccc(O)cc2)c2ccc(N(C)C)cc2)cc1 was run?
A: 105%

Q: Which growth does the source give for CN(C)c1ccc(CNC(C(=O)c2ccccc2)c2ccccc2)cc1 (centres undefined) here?
A: 109%

Q: Which growth does the source give for CC(=O)OCC1CCCO1 (centres undefined) here?
A: 93.5%

Q: How did the growth turn out when Cc1cc(C(O)(c2ccc(Nc3ccccc3)cc2)c2ccc(Nc3ccc(S(=O)(=O)O)cc3)cc2)ccc1N (centres undefined) was run?
A: -1.27% (active)

Q: With CN(C)Cc1cc(C(C)(C)CC(C)(C)C)ccc1O as the molecule, how does the growth read?
A: 92.9%

Q: With Oc1ccc(Cc2ccccc2)c2cccnc12 as the molecule, how does the growth read?
A: -1.42% (active)

Q: With C=CC[N+](C)(C)C as the molecule, how does the growth read?
A: 102%

Q: How did the growth turn out when COc1ccccc1C1OC2=Nc3cc(C)c(C)cc3NC2C1=O (centres undefined) was run?
A: 14%

Q: CC(C(=O)O)(C1CCCCC1)C1(O)CCCCC1 (centres undefined) was tested. Which growth did it give?
A: 98.9%

Q: How did the growth turn out when O=C1C[C@H](c2ccccc2)[C@H](c2ccccc2)C1 was run?
A: 101%

Q: How did the growth turn out when CN1C(=O)CN2CCc3ccccc3C2c2cc(Cl)ccc21 (centres undefined) was run?
A: 97.4%

Q: Which growth does the source give for C1CNC(C2=NCCN2)=N1 here?
A: 103%

Q: How did the growth turn out when O=c1[nH]c(O)c(/C=C2/C=Nc3ccccc32)[nH]1 was run?
A: 107%

Q: With NC(=O)c1ccc(N=C(N)N=C(N)N)cc1 as the molecule, how does the growth read?
A: 96.4%
